JMJD2A Tudor = inhibitors of human JMJD2A Tudor domain | AlphaScreen JMJD2A-Tudor / H3K4me3 peptide binding | Potency, µM (doses to about 114 µM), most hits filed as inhibitors | hit rate 4.4% among 390,000 | AID 504339; further: nearly all actives have a fitted effect of over 50% in size
PI5P4Ka inh = inhibitors of human PI5P4K alpha; PI5P4Kalpha enzyme, ADP-Glo luminescence, 60 min; active compounds read low; max response, %; hit rate 1.2% among 330,000; AID 652105; active means max response of -50% or lower; inconclusive means between -30% and -50%; inactive means -30% or higher; further: value at the top dose of about 77 µM
Target sequence (P48426 whole entry, looked up): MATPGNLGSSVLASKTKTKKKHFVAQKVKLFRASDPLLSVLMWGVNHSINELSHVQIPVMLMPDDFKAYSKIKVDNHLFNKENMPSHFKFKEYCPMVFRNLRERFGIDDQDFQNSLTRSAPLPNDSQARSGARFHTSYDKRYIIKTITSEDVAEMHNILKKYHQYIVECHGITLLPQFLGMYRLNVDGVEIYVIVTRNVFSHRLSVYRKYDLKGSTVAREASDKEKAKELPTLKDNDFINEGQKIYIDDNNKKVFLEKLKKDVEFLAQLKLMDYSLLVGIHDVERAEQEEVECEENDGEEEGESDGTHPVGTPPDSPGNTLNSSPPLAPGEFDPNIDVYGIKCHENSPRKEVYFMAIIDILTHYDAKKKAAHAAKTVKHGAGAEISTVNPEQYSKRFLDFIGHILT
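ADP-Glo luminescence end-point read after a 60 min room-temperature kinase reaction of PI5P4Kalpha plus substrate, initiated with ATP at 5 microM final. Buffer: 0.038 M HEPES pH 7.4, EGTA, 0.1% CHAPS, 5% DMSO.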
HP1b chromo inh = blocks HP1-beta chromodomain binding to methylated histone tails. P83916. AlphaScreen HP1-beta / biotin-H3K9me3 peptide binding. Potency, µM (top dose mostly 114 µM), usual class: inhibitors. hit rate 0.56% among 390,000. AID 540317; further: nearly all actives have a fitted effect of over 70% in size
Target sequence (P83916 whole entry, looked up): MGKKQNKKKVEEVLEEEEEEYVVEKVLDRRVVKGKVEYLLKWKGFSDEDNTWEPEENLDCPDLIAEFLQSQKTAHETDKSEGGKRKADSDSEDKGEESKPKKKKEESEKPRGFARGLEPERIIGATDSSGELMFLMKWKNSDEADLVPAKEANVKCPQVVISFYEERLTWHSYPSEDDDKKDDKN
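AlphaScreen: HP1-beta (50 nM) preformed 30 min with biotin-H3(1-18)K9me3 peptide (50 nM) in PBS pH 7.4, 0.01% Tween-20. Compound added for 30 min at RT, then streptavidin donor/nickel chelate acceptor beads (10 ug/mL) for 30 min.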
PLK1 PBD inh = inhibitors of human PLK1 polo-box domain binding; Plk1 PBD binding of FITC phosphopeptide, fluorescence polarization; hit rate 2.8% among 360,000; P53350; AID 720504; Potency, µM, most hits filed as inhibitors; further: series mostly up to about 57 µM; nearly all actives have a fitted effect of over 65% in size
G9a inh = inhibitors of human histone lysine methyltransferase G9a; Q96KQ7; G9a H3K9 monomethylation, AlphaScreen, 2 h; Potency, µM (titrated, usually from 102 µM), usual class: inhibitors; hit rate 8.8% among 350,000; AID 504332; further: nearly all actives have a fitted effect of over 75% in size
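AlphaScreen read-out: biotin-H3K9 peptide (500 nM) methylation by 20 nM enzyme with 20 uM SAM, 2 h at room temperature after 15 min compound preincubation; anti-monomethyl H3K9 antibody plus donor/acceptor beads, 10 min dark.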
BAZ2B inh = BAZ2B (human) inhibition; Q9UIF8; hit rate 4.4% among 360,000; Potency, µM (highest dose often 114 µM), actives largely listed as inhibitors; AID 504333; AlphaScreen BAZ2B-H3K14Ac peptide displacement; further: nearly all actives have a fitted effect of over 60% in size
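AlphaScreen displacement: compounds (up to 110uM) incubated 30 min at room temperature with a preformed 50 nM BAZ2B/50 nM biotinylated H3K14Ac peptide complex in PBS pH 7.4 with Tween-20. Donor and acceptor beads at 10 ug/mL final added, 20 min light-protected before reading.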
Hits are given with their value; n = inactive; u = inconclusive; x = not tested or not shown; ! = not confirmed by another sample; [ ] = dose if it differs, or a comment. This is a sample that favours compounds with a hit; in the whole collection about 12% have one here. Unless noted, the call rests on the fitted dose curve; in most records, active means well fitted curve in the direction sought with a large enough effect; inconclusive means small, poorly fitted or top-dose-only effect, or another doubt; inactive means no such curve, though single readings can be large; an effect the other way counts as inactive or inconclusive.

SMILES | JMJD2A Tudor | PI5P4Ka inh | HP1b chromo inh | PLK1 PBD inh | G9a inh | BAZ2B inh
O=C(N/N=C/c1c(O)n(-c2cccc3ccccc23)c(=O)[nH]c1=O)c1ccncc1 | 50.1µM | n | n | n | n | 79.4µM
Cc1ccccc1N1C(=O)NC(=O)/C(=C\c2ccc3c(c2)CCCN3Cc2ccccc2)C1=O | 50.1µM | -64.6 | u | u | 10µM | 35.5µM
CCN1CCN(CC(=O)c2c(C)n(Cc3ccccc3)c3ccc(OC)cc23)CC1 | u | n | u | 21µM | n | n
COC(=O)c1ccc(NC(=O)NC(=O)Oc2ccccc2)cc1 | n | n | n | u | n[12.7 µM] | n
Cc1cccnc1NC1=NCC(C)S1 (centres undefined) | n[11.4 µM] | n | n | n | 4µM | n
C[Se]C[C@@H](N)C(=O)O | 20µM | u | n | n | 3.98µM | u
N#Cc1ccc(NC(=O)CN2C(=O)NC3(CCCC3)C2=O)cc1Cl | n | n | n | n | n | n
COc1cccc(NC(=O)c2ccc[n+](C)c2)c1 | u | n | n | n | 39.8µM | n
COc1ccc(-n2c(-c3ccc(C)cc3)nc3ccccc3c2=O)cc1 | n | n | n | n | n | n
CCCC(C)(COC(N)=O)COC(=O)NC1CC1 (centres undefined) | x | x | x | x | n[12.7 µM] | x
CCOC(=O)C1(c2ccccc2)Oc2ccccc2C(c2ccc(OC)cc2)=C1C(=O)OC (centres undefined) | n | n | n | u | 22.4µM | x
Cc1ccc(N2C(=O)NC(=O)/C(=C\c3ccc([N+](=O)[O-])o3)C2=O)cc1 | x | x | x | x | 6.3µM | 20µM
Cc1nc(N)sc1CCN | x | x | x | x | n | x
CN1CCN(c2ccc([N+](=O)[O-])c(N)c2)CC1 | n | n | n | n | n | n
O=C(O)c1cc2ccccc2oc1=O | n | n | n | n | u | n
CC(N)Cc1ccc(O)cc1 (centres undefined) | x | x | x | x | n[2.33 µM] | x
COc1cc2c(cc1O)C[C@H]1NCCc3cc4c(c-2c31)OCO4 | 22.4µM | n | n | n | u | 22.4µM
Nc1ccc2c(c1)Cc1cc([N+](=O)[O-])ccc1-2 | n | n | n | n | 50.1µM | n
O=C1NC(=S)NC(=O)C1=Cc1ccc2c(c1)CCN2CCCCl | 7.94µM | -92.3 | u | 2.67µM | 10µM | 25.1µM
C[C@@H]1CC2(CCCC[N+]2(C)C)C[C@H]1C | u | n | n | n | 11.2µM | n
Cc1cc(=O)[nH]c(SCc2nc3ccccc3c(=O)n2-c2ccccc2C)n1 | n | n | n | n | n | n
C[C@H](CCC(=O)O)[C@H]1CC[C@H]2[C@@H]3CC[C@@H]4C[C@H](O)CC[C@]4(C)[C@H]3CC[C@]12C | u | n | n | 21µM | n[12.7 µM] | n
C1=C(c2ccccc2)CCNC1 | n | n | n | n | x | n
C/C(O)=C1\C(=O)[C@@H]2[C@H]3c4c[nH]c5cccc(c45)C[C@H]3C(C)(C)N2C1=O | x | x | x | x | 25.1µM! | x
C[C@@H]1O[C@H](C[N+](C)(C)C)C[C@H]1O | x | x | x | x | 15.8µM! | x
SMILES | JMJD2A Tudor | PI5P4Ka inh | HP1b chromo inh | PLK1 PBD inh | G9a inh | BAZ2B inh
Fc1ccccc1CNCCc1c[nH]c2ccccc12 | 44.7µM | n | u | n | u | 56.2µM
N#CCCn1cc(C(=O)Nc2ccc(F)cc2)c(-c2ccc([N+](=O)[O-])cc2)n1 | n | n | u | 18.9µM | n | n
CCOc1nc(NC(C)C)nc(N2CC3CC(C2)c2cccc(=O)n2C3)n1 (centres undefined) | 20µM | n | u | 7.5µM | n | n
COC(=O)COc1ccc(C(c2c(C)[nH][nH]c2=O)c2c(C)[nH][nH]c2=O)cc1 | n | n | n | u | x | n
Clc1cncc(N2CCNCC2)n1 | x | x | x | x | n | x
CCOc1ccc(N)cc1 | n | n | n | n | x | x
CC(C)C[C@H](NC(=O)[C@H](Cc1ccccc1)NC(=O)CNC(=O)CNC(=O)[C@@H](N)Cc1ccc(O)cc1)C(=O)N[C@@H](CCCN=C(N)N)C(=O)N[C@@H](CCCCN)C(=O)N[C@@H](Cc1ccc(O)cc1)C(=O)N1CCC[C@H]1C(=O)N[C@@H](CCCCN)C(=O)O | x | x | x | x | n | x
C=COCCn1c(C)c(C(=O)OCC)c2cc(O)ccc21 | n | n | n | n | n | n
C[N+](C)(C)CCOC(=O)CBr | n | n | n | n | 25µM! | n
CCCN(C(=O)c1cc2c(=O)oc3ccccc3c2s1)c1cccc(Cl)c1 | u | x | n | x | n | n
COC(=O)C12CCc3cc(OC)ccc3C1=CC(=O)C2 (centres undefined) | x | n | x | n | x | x
CN1CCN(Cc2ccc(N)cc2)CC1 | n | n | n | n | n[0.501 µM] | n
CCN1CCN(C(=O)Cc2coc3ccc4ccccc4c23)CC1 | n | n | n | n | 50µM | n
CC(=O)OC1CC(OC(C)=O)[C@]2(C)C(CC(OC(C)=O)[C@]3(C)C2CC[C@@]2(C)C(c4ccoc4)C(=O)C4O[C@]432)C1(C)C (some centres undefined) | x | x | x | x | n[2.33 µM] | x
CCn1cc(C=C2C(=O)N(C)C(=O)N(C)C2=O)c2ccccc21 | n | n | n | n | n[0.501 µM] | n
N[C@@H](CCl)C(=O)O | u | n | n | n | 21.2µM | x
COc1cc(/C=C2/C(=O)NC(=O)N(c3ccccc3)C2=O)ccc1O | n | -58.9 | n | 8.44µM | 35.5µM | n
CN1C(=O)C(=Cc2ccc(N3CCCCC3)o2)C(=O)N(C)C1=S | n | n | n | n | x | n
CCOc1ccccc1-n1c(O)c(C=Nc2ccc(N(CC)CC)cc2)c(=O)[nH]c1=O | u | n | n | n | 50.1µM | u
CC1[C@H]2Cc3ccc(O)cc3[C@]1(C)CCN2CCc1ccccc1 (some centres undefined) | n | n | n | n | x | x
Cc1[nH]nc2ccc(-c3cncc(OC[C@@H](N)Cc4c[nH]c5ccccc45)c3)cc12 | 35.5µM | n | n | n | x | x
Cc1c(N=Nc2c(O)[nH]c(=S)[nH]c2=O)c(=O)n(-c2ccccc2)n1C | 12.6µM | n | n | n | 2µM | 4.47µM
CC(=O)C1=NOC(CNc2ncc(C(F)(F)F)cc2Cl)C1 (centres undefined) | n | n | n | n | n | n
CCC1(CC)C(=O)NC(=O)N(c2ccccc2)C1=O | n | n | n | n | x | x
CCn1nc(-c2cccs2)nc2c(=O)n(C)c(=O)nc1-2 | n | n | n | n | 17.8µM | n
SMILES | JMJD2A Tudor | PI5P4Ka inh | HP1b chromo inh | PLK1 PBD inh | G9a inh | BAZ2B inh
CN1CC[C@@]2(C)c3cc(O)ccc3N(C)C12 (some centres undefined) | x | x | x | x | 9.5µM | x
COC(=O)c1c(C)n(Cc2ccccc2)c2ccc(O)cc12 | n | n | n | n | 8.9µM | n
COc1ccc(C(=O)NCCn2cc(SC(C)c3ccccc3)c3ccccc32)cc1OC (centres undefined) | n | x | n | x | n | u
O=[N+]([O-])c1ccc2c(c1)Cc1cc(O)ccc1-2 | n | n | n | n | x | x
Cc1cccc(N2C(=O)NC(=O)/C(=C\c3cnc(-c4ccccc4)nc3)C2=O)c1 | u | -51.5 | n | 5.97µM | 7.08µM | n
COc1cccc(CN2CCN(Cc3cccc(F)c3)CC2)c1 | 7.9µM | n | u | n | x | 35µM
